# HT1080 IDH1KD tx = qHTS for induction of synthetic lethality in tumor cells producing 2HG: qHTS for the HT-1080-IDH1KD cell line | Potency, µM (doses to about 46.1 µM), without a hit: top-dose activity, negative = toxicity, most hits filed as cytotoxic | HT-1080 IDH1 knockdown viability, ATP luminescence, 48 h | 2% of 360,000 active;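 further: potency means the concentration at half of the fitted maximal effect; 0% = DMSO wells and -100% = cell-free medium wells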
#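 IDH1KD HT-1080 cells, 750/well, RPMI + 5% FBS; compound pinned after 2 h settling; 48 h, 37 °C; CellTiter-Glo luminescence; % activity normalised to DMSO and no-cell wells; curves fitted, classed by r2 and efficacy.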
# uPA generation = qHTS for Inhibitors of Cell Surface uPA Generation; cell surface uPA generation assay, qHTS; Potency, µM (titrated, usually from 38.3 µM), inactives show at the top dose activity change, negative = inhibition, usual class: inhibitors; 0.31% of 330,000 active; AID 540303, 2011; active means well fitted inhibition curve with a large enough effect; inconclusive means small, poorly fitted or top-dose-only effect; inactive means no such curve, though single readings can be large or run the other way; tested in mouse RAW 264.7 cells; further: potency means the concentration at half of the fitted maximal effect; nearly all actives have a fitted effect of over 55% in size
# TDP1 cell noCPT = qHTS for Inhibitors of human tyrosyl-DNA phosphodiesterase 1 (TDP1): qHTS in cells in absence of CPT | DT40 Tdp1-/- hTDP1 cells, no CPT, ATP luminescence, 48 h | Potency, µM (highest dose often 46.2 µM), for inactives: at the highest dose activity change, negative = growth inhibition, actives largely listed as inhibitors | 15% of 420,000 active | AID 686978, 2013; further: potency means the concentration at half of the fitted maximal effect; nearly all actives have a fitted effect of over 55% in size
#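 Camptothecin absent (DMSO only). Human TDP1-complemented DT40 knockout cells, 400 cells/well, 37 °C for minimum 48 hr; ATP measured via CellTiter-Glo, 30 min dark incubation, luminescence.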
# HT1080-NT tox = qHTS for induction of synthetic lethality in tumor cells producing 2HG: qHTS for the HT-1080-NT fibrosarcoma cell line; 1.6% of 360,000 active; AID 686970, 2013; HT-1080-NT fibrosarcoma viability, CellTiter-Glo ATP luminescence, 48 h; Potency, µM (highest dose often 46.1 µM), for the others: at the top dose activity, negative = less viability, actives largely listed as cytotoxic;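 further: NT is the 2HG producing partner of a matched IDH1 knockdown line; potency means the concentration at half of the fitted maximal effect; 0% = DMSO-treated cells and -100% = media-only wells without cells; nearly all actives have a fitted effect of over 55% in size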
#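 Compounds were tested in concentration-response format on HT-1080-NT cells for 48 hours at 37 degrees C. Cell viability came from CellTiter-Glo luminescence; curves were classified by r2, response magnitude and activity.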
# IL1B secr inh = qHTS for Inhibitors of Inflammasome Signaling: IL-1-beta AlphaLISA Primary Screen; THP-1 LPS/ATP IL-1B secretion, AlphaLISA, 16 h; stronger effect = lower value; 4.7% of 360,000 active; activity change, % at 57.5 µM; in the data active means activity change below about -50%; inconclusive means mostly about -30% to -49%
#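 Secreted IL-1B measured by AlphaLISA bead assay after 16 h compound exposure of THP-1 cells; compounds (final up to 57.5 uM) added 1 h before LPS (250 ng/mL) and ATP (1.25 mM) stimulation; lower signal means less secretion.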
# DT40 TDP1 CPT = qHTS for Inhibitors of human tyrosyl-DNA phosphodiesterase 1 (TDP1): qHTS in cells in presence of CPT; 12% of 420,000 active; chicken DT40 Tdp1-/-;hTDP1 cells + 20 nM CPT, ATP luminescence, 48 h; Potency, µM (series often up to 46.2 µM), for the others: at the highest dose activity change, negative = growth inhibition, most hits filed as inhibitors; further: potency means the concentration at half of the fitted maximal effect; nearly all actives have a fitted effect of over 55% in size
#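 Chicken DT40 Tdp1-/- cells stably complemented with human TDP1 were seeded at 400 cells/well in medium containing 20 nM camptothecin, exposed to pin-transferred compounds, and grown at 37 °C for at least 48 hr. Viability was read as ATP luminescence.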
# The depositor's hits bear a star; i = inactive; ? = inconclusive; . = no result shown; [ ] = remark or other dose. The list is not random: actives were taken first. Their share in the collection is about 19%. Unless noted, the call rests on the fitted dose curve; in most records, active means well fitted curve in the direction sought with a large enough effect; inconclusive means small, poorly fitted or top-dose-only effect, or another doubt; inactive means no such curve, though single readings can be large; an effect the other way counts as inactive or inconclusive. Unless noted, on the % scale 0 is the no-effect control and ±100 the full control effect.
SMILES,HT1080 IDH1KD tx,uPA generation,TDP1 cell noCPT,HT1080-NT tox,IL1B secr inh,DT40 TDP1 CPT
CCOC(=O)COc1cccc2c(=O)n(CC(=O)NCCc3ccccc3)ccc12,-1%,-3%,-3%,0%,-1,-16%
CC(C)CC(=O)NC(=S)Nc1ccc(N2CCCC2)c(Cl)c1,-11%,-2%,-14%,?,-11,-5%
CN(C(=O)c1ccc2c(c1)N(Cc1ccc(F)cc1)C(=O)c1ccccc1S2(=O)=O)C1CCCCC1,.,.,16µM*,.,.,23µM*
O=C(NC1CCN(Cc2ccccc2)CC1)c1ccccc1OCc1ccccc1,-2%,-3%,7.3µM*,9%,-3,?
Nc1nc2ccc(Cl)cc2cc1C(=O)NCCc1ccc(Cl)cc1Cl,2%,.,?,1%,49,?
Cc1cc2nc(-c3cccc(Br)c3)c(CC3CCCCC3)n2c(C)c1Br,-15%,.,?,3%,0,-24%
COc1ccc(Cl)c(-c2cc(C(=O)Nc3ccc(C)c(NS(C)(=O)=O)c3)[nH]n2)c1,?,.,?,-15%,-30,?
CCn1cc(S(=O)(=O)c2cc(C)cc(C)c2)c(=O)c2cc(F)c(N3CCOCC3)cc21,.,.,-22%,.,.,?
COc1ccccc1CNC(=O)CCCn1c(=O)c2ccccc2n(Cc2ccccc2F)c1=O,.,.,7.3µM*,.,.,9.2µM*
O=C(CN1C(=O)NC2(CCc3ccccc32)C1=O)Nc1ccc(Br)cc1F (stereo not drawn),-22%,-15%,-25%,-4%[9.24 µM],0,?
O=C(NCc1ccon1)C1CCC(=O)N(CCc2ccc(Cl)cc2)C1 (stereo not drawn),-3%,-2%,-10%,-4%,i,-6%
CCCCn1c2ccc(F)cc2c2nnc(NN)nc21,-18%,-11%,?,-1%,77,18µM*
O=C(c1ccco1)N(Cc1cccs1)c1ccc(F)cc1,.,.,-18%,.,.,-3%
O=C(c1ccccc1F)N1CCN(Cc2nc3sc4c(c3c(=O)[nH]2)CCCC4)CC1,-13%,5%,-16%,-8%,-7,2%
Cc1ccc2cc(CN(CCN(C)C)C(=S)Nc3ccccc3)c(=O)[nH]c2c1C,-9%,-13%,21µM*,-16%,-85*,?
COC(=O)C[C@@H]1C=C[C@H](NC(=O)c2ccccc2)[C@@H](CO)O1,23%,.,5%,?,16,4%
COc1ccccc1OCC(O)Cn1c(Br)nc2c1c(=O)[nH]c(=O)n2C (stereo not drawn),-1%,2%,15µM*,-7%,34,?
CCN(CC)c1ccc(NS(=O)(=O)c2ccc3c(c2)oc(=O)n3C)c(C)c1,-3%,5%,?,-16%,-26,26µM*
O=C(Nc1ccc(Br)cc1)C1CCCN1S(=O)(=O)c1ccc(F)cc1 (stereo not drawn),.,.,15µM*,.,.,?
C=CCOc1ccc(C(=O)O)cc1Cl,3%,5%,-11%,-4%,18,-18%
COC(=O)[C@@H](Cc1c[nH]c2ccccc12)NCc1cccc(B(O)O)c1,-7%,27%,-29%,2%,-2,-22%
COc1ccc(N2CCN(C(=O)c3cc(=O)c4cc(C)cc(C)c4o3)CC2)cc1,0%,-1%,?,-18%,-77*,13µM*
COc1cccc(Cn2cnc(-c3ccccc3OC)c2-c2cc(C)cc(C)c2)c1,?,.,?,?,-3,?
CCOc1ccc2oc(C(=O)N3CCN(c4ccccn4)CC3)c(C)c2c1,-8%,5%,-27%,-1%,i,-27%
COc1ccccc1C1CC(=O)NC(C)=C1C(=O)OCC(C)C (stereo not drawn),-14%,-3%,13µM*,-11%,15,12µM*
SMILES,HT1080 IDH1KD tx,uPA generation,TDP1 cell noCPT,HT1080-NT tox,IL1B secr inh,DT40 TDP1 CPT
Cc1ccc(Cl)cc1NC(=O)c1ccc(-c2nc(CSc3ccccc3)c(C)o2)cc1,.,.,6.5µM*,.,.,9.2µM*
O=C(OCc1ccccc1)c1cccc(-c2nnn(Cc3ccccc3)n2)c1,2%,5%,-2%,28%,24,-11%
CN(C)Cc1cc(C(C)(C)c2ccccc2)ccc1O,-28%,-3%,?,-1%,?,23µM*
COc1ccc(C2=Nc3ccccc3N(C(=O)c3ccc4ncccc4c3)C2C(=O)NC(C)(C)C)cc1 (stereo not drawn),?,.,23µM*,-12%,1,13µM*
CCOC(=O)C(C)Oc1cccc2c(=O)n(CC(=O)N3CCCc4ccccc43)ccc12 (stereo not drawn),0%,-2%,-10%,0%,3,-14%
C#C[C@]1(O)CC[C@H]2[C@@H]3CCc4cc(O)ccc4[C@H]3CC[C@@]21C,21µM*,?,15µM*,9.2µM*,26,?
COc1cc(OC)c(NC(=O)Cn2cnc3c(nc4n3CCCCC4)c2=O)cc1Cl,.,.,-16%,.,.,-11%
O=C(NCc1ccccc1C(F)(F)F)C1CCC(=O)N(C2CC2)C1 (stereo not drawn),4%,14%,-12%,-7%,11,-12%
CCCCc1c(-c2ccccc2OC)ncn1Cc1cccc(-c2ccccc2)c1,?,.,6.5µM*,21µM*,-98*,12µM*
CCc1nc2ccc(C(=O)NCCCN3CCCC3=O)cn2c1N(C)C(=O)c1cccc(OC)c1,21%,.,-6%,19%,-21,2%
O=C(C[C@@H]1C/C=C\C[C@H](NC(=O)OCC2c3ccccc3-c3ccccc32)C(=O)OC[C@H]2CCCN2C1=O)NCCO,2%,-10%,?,-4%,9,?
CC(NC(=O)c1ccc(OC2CCN(S(=O)(=O)N(C)C)CC2)cc1)C1CC1 (stereo not drawn),4%,.,?,-3%,11,8%
COc1cc(C(=O)OCC(=O)c2cc(C)n(CC3CCCO3)c2C)ccc1OCC(=O)N1CCOCC1 (stereo not drawn),0%,-4%,?,7%,0,?
Nc1ncnc2c1ncn2[C@H]1CC[C@@H](CO)O1,16%,6%,2.9µM*,?,-3,1.6µM*
Cc1cc(OCC(=O)Nc2ccc(Br)cc2)cc2c1C(=O)CC(C)(C)O2,-3%,-3%,23µM*,-16%,-81*,29µM*
